Compound activity from PubChem BioAssay.
A selection: hits, their analogues and other compounds. The true share with any hit is near 19%.
VP16 counter: Gal4-VP16 reporter inhibition counter-screen; 310,000 compounds, 3.5% hits; Potency, µM (titrated, usually from 53.6 µM), for inactives: at the highest dose activity, negative = inhibition, most hits filed as inhibitors; AID 2546; Drosophila S2 Gal4-VP16 UAS-luciferase, luminescence, 20 h;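 also: Gal4-VP16 expression switched on by copper sulfate through the metallothionein promoter; nearly all actives have a fitted effect of over 50% in size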
RORgamma inh: inhibitors of mouse ROR gamma transcriptional activity | P51450 | Drosophila S2 Gal4-RORgamma UAS-luciferase reporter, 20 h | Potency, µM (top dose mostly 53.6 µM), inactives show at the top dose activity change, negative = inhibition, usual class: inhibitors | 310,000 compounds, 5.4% hits | AID 2551; also: nearly all actives have a fitted effect of over 60% in size
Target sequence (P51450 whole entry, looked up, the tested form may be a part): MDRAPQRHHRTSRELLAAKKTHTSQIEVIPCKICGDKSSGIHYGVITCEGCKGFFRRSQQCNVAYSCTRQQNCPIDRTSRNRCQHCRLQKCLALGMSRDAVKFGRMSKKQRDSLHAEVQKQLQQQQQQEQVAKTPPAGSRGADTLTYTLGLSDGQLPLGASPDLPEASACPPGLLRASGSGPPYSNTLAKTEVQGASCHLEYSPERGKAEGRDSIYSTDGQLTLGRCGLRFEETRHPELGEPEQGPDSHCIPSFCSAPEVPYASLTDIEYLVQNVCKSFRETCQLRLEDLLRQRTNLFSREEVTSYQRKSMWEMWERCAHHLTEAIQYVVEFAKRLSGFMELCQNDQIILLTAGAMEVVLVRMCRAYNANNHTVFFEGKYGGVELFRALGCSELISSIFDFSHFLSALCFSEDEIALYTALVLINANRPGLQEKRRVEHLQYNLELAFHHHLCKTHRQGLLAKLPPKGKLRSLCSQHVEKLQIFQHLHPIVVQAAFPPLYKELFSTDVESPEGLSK
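Stably transfected Drosophila Schneider cells are the test system, with ROR gamma fused to Gal4 and luciferase under UAS control; luminescence is read after 20 hr of 700 uM copper sulfate induction at ambient temperature.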
DT40 TDP1 CPT: growth inhibition of DT40 Tdp1-/-;hTDP1 cells with camptothecin (screen for TDP1 inhibitors); chicken DT40 Tdp1-/-;hTDP1 cells + 20 nM CPT, ATP luminescence, 48 h; Potency, µM (highest dose often 46.2 µM), without a hit: at the highest dose activity change, negative = growth inhibition, most hits filed as inhibitors; 420,000 compounds, 12% hits; AID 686979; also: nearly all actives have a fitted effect of over 55% in size
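Chicken DT40 Tdp1-/- cells complemented with human TDP1, 400 cells/well, exposed to compounds plus 20 nM camptothecin for at least 48 h at 37 C; viability read as ATP content by CellTiter-Glo luminescence.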
DT40 TDP1 no CPT: qHTS for Inhibitors of human tyrosyl-DNA phosphodiesterase 1 (TDP1): qHTS in cells in absence of CPT. DT40 Tdp1-/- hTDP1 cells, no CPT, ATP luminescence, 48 h. Potency, µM (titrated, usually from 46.2 µM), without a hit: at the highest dose activity change, negative = growth inhibition, actives largely listed as inhibitors. 420,000 compounds, 15% hits; also: nearly all actives have a fitted effect of over 55% in size
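Seeded 400 DT40-hTDP1 cells/well (vehicle DMSO, no 20 nM CPT); pinned compounds; ≥48 hr at 37 °C; CellTiter-Glo luminescence as viability measure.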
TDP1 block: blocks human tyrosyl-DNA phosphodiesterase 1; Q9NUW8; recombinant TDP1, AlphaScreen DNA substrate cleavage; Potency, µM (highest dose often 130 µM), for inactives: at the highest dose activity change, negative = inhibition, hits mostly inhibitors; 350,000 compounds, 0.28% hits; AID 485290; also: nearly all actives have a fitted effect of over 40% in size
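Recombinant human Tdp1 (E. coli-expressed, 1 nM final) preincubated with compounds 15 min at room temperature, then 5'-biotin/3'-phosphotyrosine-FITC DNA substrate (15 nM final) added for 5 min. AlphaScreen beads (10 ug/ml final) added 10 min; cleavage lowers signal.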
An asterisk follows results filed as active; [ ] = remark or other dose. Calls follow the shape of the dose curve; as a rule, active = well fitted curve in the direction sought with a large enough effect; inconclusive = small, poorly fitted or top-dose-only effect, or another doubt; inactive = no such curve, though single readings can be large; an effect the other way counts as inactive or inconclusive. % is scaled to controls: 0 for no effect and ±100 for the full control effect; potency is read from the fitted curve at half-maximal effect.

Cc1cc(C)n2c(Br)c(CSc3nc4ccccc4s3)nc2n1 was read as VP16 counter 26%, RORgamma inh 38%, DT40 TDP1 CPT -26%, DT40 TDP1 no CPT 18µM* and TDP1 block 0%.
For Cc1ccc2onc(CC(=O)N3CCN(c4ccc(F)cc4)CC3)c2c1 the results were DT40 TDP1 CPT 15µM*, DT40 TDP1 no CPT inconclusive and TDP1 block -3%.
Screening NC(=O)c1ccsc1NC(=O)COC(=O)c1c(F)cccc1Cl returned DT40 TDP1 CPT inconclusive, DT40 TDP1 no CPT 8.2µM* and TDP1 block -4%[56.1 µM].
COC(=O)c1c(C)[nH]c(C)c1-c1ccccc1Cl was read as VP16 counter -2%, RORgamma inh inconclusive, DT40 TDP1 CPT inconclusive, DT40 TDP1 no CPT inconclusive and TDP1 block -1%.
Screening Cc1c(NC(=S)N/N=C/c2ccc([N+](=O)[O-])cc2O)c(=O)n(-c2ccccc2)n1C returned VP16 counter 3%, RORgamma inh -2%, DT40 TDP1 CPT inconclusive, DT40 TDP1 no CPT -22% and TDP1 block 9%.
CCc1ccc[n+](-c2[nH]c(=O)sc2/C=N/N=C(\[O-])c2cccnc2)c1 was read as VP16 counter -20%, RORgamma inh -13%, DT40 TDP1 CPT -2%, DT40 TDP1 no CPT 11% and TDP1 block -1%.
For O=C(Nc1cccc2ccccc12)c1ccccc1NS(=O)(=O)c1cccc2cccnc12 the results were VP16 counter 2%, RORgamma inh -13%, DT40 TDP1 CPT -1%, DT40 TDP1 no CPT -23% and TDP1 block 3%.
Screening Cc1cc(=O)[nH]c(N2CCN(C(=O)c3ccco3)CC2)n1 returned VP16 counter 2%, RORgamma inh 3%, DT40 TDP1 CPT -7% and DT40 TDP1 no CPT 0%.
`Fc1ccc(NC(=S)NCc2ccccn2)cc1` gave VP16 counter inconclusive, RORgamma inh 10µM*, DT40 TDP1 CPT -5%, DT40 TDP1 no CPT -11% and TDP1 block 6%.
`Cc1ccccc1OCC(=O)Nc1ccc2c(c1)n(C)c(=O)n2C` gave VP16 counter -4%, RORgamma inh -7%, DT40 TDP1 CPT inconclusive, DT40 TDP1 no CPT 15µM* and TDP1 block -8%.
For Cc1ccc(NC(=O)c2cccs2)cc1 the results were VP16 counter inconclusive, RORgamma inh inconclusive, DT40 TDP1 CPT inconclusive, DT40 TDP1 no CPT -15% and TDP1 block 6%.
`CCOC(=O)c1ccc(NC(=O)c2cc3sccc3n2Cc2ccc(Cl)cc2)cc1` gave DT40 TDP1 CPT 21µM*, DT40 TDP1 no CPT 18µM* and TDP1 block -1%.
Screening O=C(Cc1ccc([N+](=O)[O-])cc1)N1CCN=C1SCc1ccccc1 returned VP16 counter -5%, RORgamma inh -4%, DT40 TDP1 CPT -6%, DT40 TDP1 no CPT -29% and TDP1 block 6%.
Screening COC(=O)c1ccc(CSc2nc3ccccc3c(=O)n2CC(C)C)o1 returned VP16 counter 7%, RORgamma inh -38%, DT40 TDP1 CPT inconclusive, DT40 TDP1 no CPT inconclusive and TDP1 block -2%.
`CCOC(=O)c1cc(-c2ccc(OC)cc2)n(CCC(=O)NCc2ccc(OC)cc2)c1C` gave DT40 TDP1 CPT inconclusive, DT40 TDP1 no CPT 18µM* and TDP1 block 3%.
`CN1C(=O)Cc2cc(S(=O)(=O)CCC(=O)N3CCN(c4cccc(Cl)c4)CC3)ccc21` gave DT40 TDP1 CPT 21µM*, DT40 TDP1 no CPT 8.2µM* and TDP1 block 5%.
COc1ccc(Cn2c(=O)[nH]c3cc(C(=O)N4CCN(c5ccc(C(C)=O)cc5)CC4)ccc3c2=O)cc1 was read as VP16 counter -13%, RORgamma inh 44%, DT40 TDP1 CPT inconclusive, DT40 TDP1 no CPT 15µM* and TDP1 block 4%.
Screening Cc1cc(NC(=O)CN2C(=O)NC(C)(c3ccc(Cl)cc3)C2=O)no1 (stereo not given) returned VP16 counter 1%, RORgamma inh 14%, DT40 TDP1 CPT -5%, DT40 TDP1 no CPT -9% and TDP1 block 5%.
For CCc1ccc(C(=O)NNC(=S)Nc2ccc(S(N)(=O)=O)cc2)s1 the results were VP16 counter -25%, RORgamma inh 5%, DT40 TDP1 CPT 8%, DT40 TDP1 no CPT 3% and TDP1 block 5%.
`COc1ccc(C)cc1NC(=O)c1ccc(CN2CCc3ccccc3C2)cc1` gave VP16 counter 5%, RORgamma inh 42%, DT40 TDP1 CPT inconclusive and DT40 TDP1 no CPT inconclusive.
O=C(O)Cc1sc(N/N=C\c2ccccc2)nc1-c1ccccc1 was read as VP16 counter -25%, RORgamma inh -28%, DT40 TDP1 CPT -9%, DT40 TDP1 no CPT 23µM* and TDP1 block 8%.
CC(C)c1ccccc1NC(=S)NN(Cc1ccccc1)c1ccccc1 was read as VP16 counter inconclusive, RORgamma inh 2.2µM*, DT40 TDP1 CPT inconclusive, DT40 TDP1 no CPT inconclusive and TDP1 block 10%.
`C=C(C)Cn1c(N(CCO)Cc2ccccc2)nc2c1c(=O)[nH]c(=O)n2C` gave VP16 counter 0%, RORgamma inh -23%, DT40 TDP1 CPT -27%, DT40 TDP1 no CPT -17% and TDP1 block 3%.
O=C(NC(c1ccc(-c2ccccc2)cc1)c1cnccn1)C1CCN(CCN2C(=O)c3ccccc3C2=O)CC1 (stereo not given) was read as DT40 TDP1 CPT 23µM* and DT40 TDP1 no CPT 23µM*.
CC(C)Cc1nc(Nc2ccccc2C#N)c2nnn(Cc3ccccc3)c2n1 was read as VP16 counter 0%, RORgamma inh inconclusive, DT40 TDP1 CPT -26% and DT40 TDP1 no CPT inconclusive.
For Cc1nc2ccccc2c(=O)n1-c1cccc(NS(=O)(=O)c2ccccc2)c1 the results were DT40 TDP1 CPT -25%, DT40 TDP1 no CPT -35% and TDP1 block 7%.
For Cn1c(=O)c2c(nc(CN3CCN(c4ccccc4)CC3)n2Cc2c(F)cccc2Cl)n(C)c1=O the results were VP16 counter -8%, RORgamma inh -7%, DT40 TDP1 CPT 21µM*, DT40 TDP1 no CPT 8.2µM* and TDP1 block -2%.
`COc1ccc(NC(=S)N(CCCN2CCC(C)CC2)Cc2cccs2)cc1Cl` gave VP16 counter -2%[10 µM], RORgamma inh 11µM*, DT40 TDP1 CPT 26µM*, DT40 TDP1 no CPT 18µM* and TDP1 block -5%.
For CN(NS(=O)(=O)c1ccccc1)c1nc2ccccc2nc1C(F)(F)F the results were VP16 counter 7%, RORgamma inh -19%, DT40 TDP1 CPT -17%, DT40 TDP1 no CPT -18% and TDP1 block 2%.
For O=C(NCc1ccc(Cl)cc1)C(=O)NCC(c1cccs1)S(=O)(=O)c1cccs1 (stereo not given) the results were DT40 TDP1 CPT -85%, DT40 TDP1 no CPT inconclusive and TDP1 block 3%.
`O=C(CSc1nnc(-c2cccnc2)n1C1CCCCC1)NC1CCCC1` gave VP16 counter 1%, RORgamma inh 47%, DT40 TDP1 CPT -16%, DT40 TDP1 no CPT 3% and TDP1 block 9%[56.1 µM].
